Among the data in the supplement of paper PMC4709259 are mean cell size and cell count values, retold here.

In test [1] the test system is Jurkat. The test can be described thus: mean cell size (FSC-A) relative to DMSO control (fraction of control); higher = larger cells. To be noted: 48 h. The method in brief:
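Jurkat cells at 600 cells/µl were incubated for 1 h and then treated for 48h with the Enzo Screen-Well FDA Approved Drug Library v2.0 at 25µM, with DMSO at 0.9% (v/v) final. Compounds that reduced counts below 20% of controls were retested in 10-fold dilutions down to 25nM. Cell count and mean cell size, taken as forward scatter area, were measured by flow cytometry relative to solvent-only controls. Each plate carried 6-12 controls, and values are means of 3 biological replicates.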

The subject of test [2] is Jurkat. The test can be described thus: cell count relative to DMSO control (fraction of control); higher = more cells (less growth inhibition). Particulars: 48 h.

The structures appear in SMILES notation. Counter-ions that a name gives are not always drawn. ± gives the standard deviation.

In the test on Jurkat [1], `C[C@](N)(Cc1ccc(O)c(O)c1)C(=O)O` [Methyldopa Sesquihydrate (L-Α-Methyl-Dopa Sesquihyrate)] (concentration: 25 µM) registered a mean cell size of 0.958 ± 0.027. The cell count with Jurkat [2] was determined as 0.834 ± 0.052.

As for `C[C@H](CS)C(=O)N1CCC[C@H]1C(=O)O` [Captopril] (concentration: 25 µM), the mean cell size in the test on Jurkat [1] turned out to be 0.951 ± 0.029. Besides, in the test on Jurkat [2], the cell count was found to be 1.01 ± 0.099.

The compound `CCOC(=O)[C@H](CCc1ccccc1)N[C@@H](C)C(=O)N1Cc2cc(OC)c(OC)cc2C[C@H]1C(=O)O` [Moexipril·HCl] (concentration: 25 µM) came in with a mean cell size with Jurkat [1] of 0.9426 ± 0.0064. In addition, the cell count in the test on Jurkat [2] was 0.587 ± 0.074.

With `Nc1nc(NC2CC2)c2ncn([C@H]3C=C[C@@H](CO)C3)c2n1` [Abacavir Sulfate] (concentration: 25 µM), the mean cell size with Jurkat [1] turned out to be 1.1 ± 0.033. In addition, the cell count in the test with Jurkat [2] was 0.858 ± 0.15.
